Results from PubChem BioAssay (Tox21).
Several values for one entry are separate records, joined by “and”; a condition that tells them apart may be missing. Identical values can stand only once. A structure can be active in one record and inactive in another. Activity calls are given as the source filed them. Unless noted, the call rests on the fitted dose curve; in most records, active means well fitted curve in the direction sought with a large enough effect in the repeat runs; inconclusive means weak or mixed curves; inactive means no such curve, though single readings can be large; an effect the other way counts as inactive or inconclusive.

What was measured:
[1] = tested on: thyroid hormone receptor (rat, GH3 cells); test: qHTS assay to identify small molecule agonists of the thyroid receptor (TR) signaling pathway (AID 743066; calls by dose curve; further: potency means the concentration at half of the fitted maximal effect)
[2] = qHTS assay to identify small molecule antagonists of the estrogen receptor alpha (ER-alpha) signaling pathway - cell viability counter screen (AID 743074; calls by dose curve; further: nearly all actives have a fitted effect of over 45% in size; further: potency means the concentration at half of the fitted maximal effect)
[3] = qHTS assay to identify small molecule antagonists of the estrogen receptor alpha (ER-alpha) signaling pathway using the BG1 cell line - cell viability counter screen (AID 743081);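 further: compound given together with 17beta-estradiol as the ER stimulus; nearly all actives have a fitted effect of over 45% in size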; further: potency means the concentration at half of the fitted maximal effect
[4] = biological target: Aromatase (Homo sapiens) (UniProt P11511); test: qHTS assay to identify aromatase inhibitors (AID 743083); further: nearly all actives have a fitted effect of over 55% in size; further: potency means the concentration at half of the fitted maximal effect
Chain of Aromatase (Homo sapiens) (P11511 whole entry, looked up): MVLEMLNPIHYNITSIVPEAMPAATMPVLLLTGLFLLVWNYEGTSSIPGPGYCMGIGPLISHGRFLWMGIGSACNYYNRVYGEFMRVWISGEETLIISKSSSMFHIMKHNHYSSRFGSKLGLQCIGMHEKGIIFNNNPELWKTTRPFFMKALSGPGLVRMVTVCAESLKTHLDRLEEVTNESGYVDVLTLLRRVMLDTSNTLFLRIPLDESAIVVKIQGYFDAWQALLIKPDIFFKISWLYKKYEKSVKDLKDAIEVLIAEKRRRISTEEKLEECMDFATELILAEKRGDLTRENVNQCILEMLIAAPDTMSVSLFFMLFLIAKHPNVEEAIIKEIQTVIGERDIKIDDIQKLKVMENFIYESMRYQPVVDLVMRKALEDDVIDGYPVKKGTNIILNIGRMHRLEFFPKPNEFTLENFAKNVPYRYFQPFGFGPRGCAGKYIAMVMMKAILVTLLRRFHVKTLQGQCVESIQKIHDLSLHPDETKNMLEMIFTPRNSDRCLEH

[5] = qHTS assay to identify aromatase inhibitors - cell viability counter screen (AID 743084);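 further: cells stimulated with testosterone during compound exposure; nearly all actives have a fitted effect of over 55% in size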; further: potency means the concentration at half of the fitted maximal effect
[6] = biological target: Aryl hydrocarbon receptor (Homo sapiens) (UniProt P35869); test: qHTS assay to identify small molecule that activate the aryl hydrocarbon receptor (AhR) signaling pathway (AID 743085); further: nearly all actives have a fitted effect of over 15% in size; further: potency means the concentration at half of the fitted maximal effect;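 on activation: HG2L7.5c1 human HepG2 liver cells with stably integrated DRE-driven firefly reporter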
Chain of Aryl hydrocarbon receptor (Homo sapiens) (P35869 whole entry, looked up): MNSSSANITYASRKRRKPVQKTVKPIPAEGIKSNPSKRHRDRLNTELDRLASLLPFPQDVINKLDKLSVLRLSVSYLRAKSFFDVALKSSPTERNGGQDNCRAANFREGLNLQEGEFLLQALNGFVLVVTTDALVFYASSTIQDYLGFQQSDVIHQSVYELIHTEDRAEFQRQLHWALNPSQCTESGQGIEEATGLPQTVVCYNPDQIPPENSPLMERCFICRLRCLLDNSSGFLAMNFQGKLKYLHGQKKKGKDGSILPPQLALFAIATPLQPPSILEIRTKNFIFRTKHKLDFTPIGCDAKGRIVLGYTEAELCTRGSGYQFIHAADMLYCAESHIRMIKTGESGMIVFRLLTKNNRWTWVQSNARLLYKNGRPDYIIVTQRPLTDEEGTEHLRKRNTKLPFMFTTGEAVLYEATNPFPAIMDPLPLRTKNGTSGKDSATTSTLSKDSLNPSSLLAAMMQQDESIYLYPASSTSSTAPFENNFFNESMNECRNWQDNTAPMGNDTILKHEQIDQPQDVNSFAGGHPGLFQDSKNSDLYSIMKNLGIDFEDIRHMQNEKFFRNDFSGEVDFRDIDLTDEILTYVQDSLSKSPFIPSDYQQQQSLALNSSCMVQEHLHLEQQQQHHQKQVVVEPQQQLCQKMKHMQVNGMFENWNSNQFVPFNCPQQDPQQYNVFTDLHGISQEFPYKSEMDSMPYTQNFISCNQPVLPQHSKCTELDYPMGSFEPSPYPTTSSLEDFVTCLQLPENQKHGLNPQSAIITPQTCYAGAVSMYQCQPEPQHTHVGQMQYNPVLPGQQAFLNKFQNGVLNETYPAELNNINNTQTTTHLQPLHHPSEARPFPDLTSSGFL
How it was run: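 A multiplexed format paired cell viability (CellTiter-Fluor fluorescence) with AhR-dependent luciferase output (ONE-Glo luminescence) in the same wells of HepG2 DRE-luc cells after 24 h compound exposure at 37C.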

[7] = qHTS assay to identify small molecule that activate the aryl hydrocarbon receptor (AhR) signaling pathway - cell viability counter screen (AID 743086); further: nearly all actives have a fitted effect of over 45% in size; further: potency means the concentration at half of the fitted maximal effect
How it was run: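 HepG2-AhR-luc (HG2L7.5c1) cells, 4000/well, were preincubated 5 h at 37C, exposed to compound in qHTS format for 24 hr at 37C, then given CellTiter-Fluor for 30 min; viability was read as fluorescence in the reporter wells.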

[8] = biological target: Peroxisome proliferator-activated receptor gamma (Homo sapiens) (UniProt P37231); test: qHTS assay to identify small molecule agonists of the peroxisome proliferator-activated receptor gamma (PPARg) signaling pathway (AID 743094; active means well fitted activation curve with a large enough effect in the signal ratio in the repeat runs, not every such curve was filed as active; inconclusive means weak or mixed curves, or effect the other way; inactive means no such curve, though single readings can be large or run the other way; the % refers to the signal ratio)
Chain of Peroxisome proliferator-activated receptor gamma (Homo sapiens) (P37231 whole entry, looked up): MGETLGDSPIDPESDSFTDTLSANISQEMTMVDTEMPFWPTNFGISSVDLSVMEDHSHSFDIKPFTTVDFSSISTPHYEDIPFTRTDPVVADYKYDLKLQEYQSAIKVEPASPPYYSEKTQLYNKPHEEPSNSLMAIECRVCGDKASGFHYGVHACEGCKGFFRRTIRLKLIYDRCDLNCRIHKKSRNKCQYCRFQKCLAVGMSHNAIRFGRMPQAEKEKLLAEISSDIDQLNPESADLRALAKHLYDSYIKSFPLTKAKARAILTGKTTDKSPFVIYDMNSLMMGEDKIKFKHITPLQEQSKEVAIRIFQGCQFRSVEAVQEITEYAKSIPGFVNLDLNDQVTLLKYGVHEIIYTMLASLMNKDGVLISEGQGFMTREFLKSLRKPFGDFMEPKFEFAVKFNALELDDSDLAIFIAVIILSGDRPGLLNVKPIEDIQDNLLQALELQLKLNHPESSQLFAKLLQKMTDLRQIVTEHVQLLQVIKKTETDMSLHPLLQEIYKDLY
How it was run: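 Following 5 h plating at 37C, PPARg-bla HEK293H cells receive compound or DMSO for 17 h; fluorescence intensity is recorded after LiveBLAzer B/G loading for 1 h at room temperature.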

[9] = biological target: Peroxisome proliferator-activated receptor gamma (Homo sapiens) (UniProt P37231); test: qHTS assay to identify small molecule antagonists of the peroxisome proliferator-activated receptor gamma (PPARg) signaling pathway (AID 743191; calls by dose curve; further: nearly all actives have a fitted effect of over 30% in size; further: potency means the concentration at half of the fitted maximal effect)
How it was run: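 GeneBLAzer PPARg UAS-bla HEK293H cells carrying a UAS-driven beta-lactamase reporter were plated at 3000 cells/well, preincubated 5 h at 37C, then given compound for 17 h at 37C; LiveBLAzer B/G FRET substrate was read after 1 h at room temperature.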

[10] = qHTS assay to identify small molecule antagonists of the peroxisome proliferator-activated receptor gamma (PPARg) signaling pathway - cell viability counter screen (AID 743194); further: nearly all actives have a fitted effect of over 55% in size; further: potency means the concentration at half of the fitted maximal effect
How it was run: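 PPARg-UAS-bla HEK293H cells were plated, rested 5 h at 37 C, then treated with compounds plus rosiglitazone (50 nM final) for 17 h at 37 C; viability was then read by CellTiter-Glo luminescence after 30 min at room temperature.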

[11] = qHTS assay for small molecule agonists of the antioxidant response element (ARE) signaling pathway (AID 743202; active means well fitted activation curve with a large enough effect in the signal ratio in the repeat runs, not every such curve was filed as active; inconclusive means weak or mixed curves, or effect the other way; inactive means no such curve, though single readings can be large or run the other way; the % refers to the signal ratio; further: potency means the concentration at half of the fitted maximal effect)
How it was run: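 Read-out: LiveBLAzer B/G FRET substrate fluorescence after 2 h at room temperature, following 16 h compound treatment at 37 C of HepG2 cells carrying an ARE-driven beta-lactamase reporter.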

[12] = qHTS assay for small molecule agonists of the antioxidant response element (ARE) signaling pathway - cell viability counter screen (AID 743203; calls by dose curve; further: nearly all actives have a fitted effect of over 55% in size; further: potency means the concentration at half of the fitted maximal effect)
How it was run: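 Compounds in DMSO were pinned onto ARE-bla HepG2 cells plated 5 hrs earlier at 2,000 cells/well. Sixteen hours later at 37C/5% CO2, CellTiter-Glo was added and luminescence measured after 30 min at room temperature.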

[13] = qHTS assay to identify small molecule agonists of the peroxisome proliferator-activated receptor delta (PPARd) signaling pathway - cell viability counter screen (AID 743211); further: nearly all actives have a fitted effect of over 55% in size; further: potency means the concentration at half of the fitted maximal effect
How it was run: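 Tox21 library compounds, delivered in DMSO, were incubated 17 h with PPARd-bla HEK293H cells; cytotoxicity was taken from CellTiter-Glo luminescence read 30 min after reagent addition.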

[14] = biological target: Peroxisome proliferator-activated receptor delta (Homo sapiens) (UniProt Q03181); test: qHTS assay to identify small molecule agonists of the peroxisome proliferator-activated receptor delta (PPARd) signaling pathway (AID 743212; calls by dose curve)
Chain of Peroxisome proliferator-activated receptor delta (Homo sapiens) (Q03181 whole entry, looked up): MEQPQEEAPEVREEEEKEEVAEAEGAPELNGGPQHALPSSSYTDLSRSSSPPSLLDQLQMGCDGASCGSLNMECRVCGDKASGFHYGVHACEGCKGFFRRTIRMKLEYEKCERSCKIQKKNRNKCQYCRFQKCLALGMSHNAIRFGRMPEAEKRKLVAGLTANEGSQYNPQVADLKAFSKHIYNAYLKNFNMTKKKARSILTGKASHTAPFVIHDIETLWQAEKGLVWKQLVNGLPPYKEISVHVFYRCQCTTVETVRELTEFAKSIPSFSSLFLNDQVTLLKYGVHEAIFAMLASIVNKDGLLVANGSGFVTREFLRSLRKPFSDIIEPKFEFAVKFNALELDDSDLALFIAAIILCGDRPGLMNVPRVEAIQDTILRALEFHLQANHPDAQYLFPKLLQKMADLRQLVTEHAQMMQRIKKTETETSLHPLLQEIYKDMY
How it was run: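 GeneBLAzer PPARd UAS-bla HEK293H cells (beta-lactamase reporter under UAS control), plated and rested 5 h at 37 C, then exposed to compounds in DMSO at 37 C; LiveBLAzer B/G FRET substrate added, 2 h room temperature, fluorescence read.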

[15] = biological target: Estrogen receptor (Homo sapiens) (UniProt P03372); test: qHTS assay to identify small molecule antagonists of the estrogen receptor alpha (ER-alpha) signaling pathway (AID 743069; active means well fitted curve in the direction sought with a large enough effect in the signal ratio in the repeat runs, not every such curve was filed as active; inconclusive means weak or mixed curves, or effect the other way; inactive means no such curve, though single readings can be large or run the other way; the % refers to the signal ratio; further: potency means the concentration at half of the fitted maximal effect)
Chain of Estrogen receptor (Homo sapiens) (P03372 whole entry, looked up): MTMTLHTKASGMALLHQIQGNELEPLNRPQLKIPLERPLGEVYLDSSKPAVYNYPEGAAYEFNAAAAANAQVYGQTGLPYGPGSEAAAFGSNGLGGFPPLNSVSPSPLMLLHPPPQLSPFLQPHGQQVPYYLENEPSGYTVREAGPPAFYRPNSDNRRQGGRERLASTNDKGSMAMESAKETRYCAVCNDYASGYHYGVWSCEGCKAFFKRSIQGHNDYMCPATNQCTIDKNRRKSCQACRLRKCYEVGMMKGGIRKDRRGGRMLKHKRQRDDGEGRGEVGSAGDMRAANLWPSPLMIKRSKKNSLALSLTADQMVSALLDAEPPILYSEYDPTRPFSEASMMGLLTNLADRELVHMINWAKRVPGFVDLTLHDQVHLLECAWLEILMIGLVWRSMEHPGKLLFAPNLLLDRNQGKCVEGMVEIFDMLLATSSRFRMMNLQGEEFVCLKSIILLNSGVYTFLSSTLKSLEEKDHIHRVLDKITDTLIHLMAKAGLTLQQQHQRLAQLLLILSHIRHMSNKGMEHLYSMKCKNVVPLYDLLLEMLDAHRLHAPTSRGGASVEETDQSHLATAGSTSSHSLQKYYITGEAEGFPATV
How it was run: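 HEK293 cells stably carrying an ER-alpha-UAS-bla beta-lactamase reporter were pre-cultured overnight in 2% charcoal-stripped FBS medium. Test compounds in DMSO were added together with 17beta-estradiol for 18 hr at 37C. Read-out was fluorescence after 2 hr with LiveBLAzer B/G FRET substrate at room temperature.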

[16] = qHTS assay to identify small molecule antagonists of the estrogen receptor alpha (ER-alpha) signaling pathway using the BG1 cell line (AID 743080; calls by dose curve; further: nearly all actives have a fitted effect of over 25% in size; further: potency means the concentration at half of the fitted maximal effect); conditions: BG1Luc4E2 ERE-luciferase antagonist mode, luminescence; activity change, negative = inhibition: at 70.3 µM (top of the series)
How it was run: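 Antagonist mode: compounds in DMSO were pinned onto BG1-Luc-4E2 cells alongside 17beta-estradiol agonist, incubated 21.5 h, and ERE-driven luciferase measured with ONE-Glo. Cytotoxicity was multiplexed using CellTiter-Fluor fluorescence.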

[17] = qHTS assay for small molecule activators of the heat shock response signaling pathway - cell viability counter screen (AID 743209); further: nearly all actives have a fitted effect of over 50% in size; further: potency means the concentration at half of the fitted maximal effect
How it was run: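 Counter screen for cytotoxicity in HeLa HSE-bla reporter cells. Treatment was 5 h at 37 C; viability was detected by luminescent ATP assay (CellTiter-Glo) in the same wells as the beta-lactamase read.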

[18] = biological target: Estrogen receptor (Homo sapiens) (UniProt P03372); test: qHTS assay to identify small molecule agonists of the estrogen receptor alpha (ER-alpha) signaling pathway (AID 743075; calls by dose curve; further: potency means the concentration at half of the fitted maximal effect)
[19] = qHTS assay for small molecule activators of the heat shock response signaling pathway (AID 743210; active means well fitted activation curve with a large enough effect in the signal ratio in the repeat runs, with a control signal flat, not every such curve was filed as active; inconclusive means weak or mixed curves; the % refers to the signal ratio)
How it was run: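 HSE-bla HeLa cells (beta-lactamase reporter under heat shock response elements) were exposed to compounds for 5 h at 37 C, then loaded with LiveBLAzer B/G FRET substrate for 2.5 h at room temperature before fluorescence reading.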

[20] = biological target: Estrogen receptor (Homo sapiens) (UniProt P03372); test: qHTS assay to identify small molecule agonists of the estrogen receptor alpha (ER-alpha) signaling pathway using the BG1 cell line (AID 743079); conditions: BG1Luc4E2 cells, ERE-luciferase agonist, 22 h; activation: at 70.3 µM (top of the series); further: nearly all actives have a fitted effect of over 20% in size; further: potency means the concentration at half of the fitted maximal effect
On the % scale 0 is the no-effect control and ±100 the full control effect.

Cc1c(C(=O)O)cccc1[N+](=O)[O-]
inactive: Potency [1] | Potency [2] | Potency [3] | Potency [4] | Potency [5] | Potency [6] | Potency [7] | Potency [8] | Potency [9] | Potency [10] | Potency [11] | Potency [12] | Potency [13] | outcome [14]

CCN=C1C=CC(=C(c2ccc(N(CC)CC)cc2)c2ccc(N(CC)CC)cc2)c2ccccc21
active: Potency [15] 38.7 µM [cytotoxic] | Potency [2] 19.4 µM | Potency [16] 0.136 µM | Potency [3] 30.5 µM | Potency [4] 0.216 µM | Potency [5] 9.63 µM | Potency [7] 24.2 µM | Potency [10] 0.154 µM | Potency [12] 5.42 µM | Potency [17] 21.7 µM | Potency [13] 3.87 µM
inactive: Potency [1] | Potency [6]

CCOC(=O)N1CCC(=C2c3ccc(Cl)cc3CCc3cccnc32)CC1
inactive and 61.1 µM (active): Potency [16]
active: Potency [15] 26.8 µM [inconclusive] | Potency [10] 49 µM and 26.6 µM | Potency [12] 30.6 µM | Potency [13] 27.5 µM and 29.8 µM
inactive: Potency [1] | Potency [2] | Potency [18] | Potency [3] | Potency [5] | Potency [17]

Nc1ncnc2c1ncn2[C@@H]1O[C@H](COP(=O)(O)O)[C@@H](O)[C@H]1O
inactive: Potency [1] | Potency [3] | Potency [4] | Potency [5] | Potency [6] | Potency [7] | Potency [8] | Potency [9] | Potency [10] | Potency [11] | Potency [12] | Potency [17] | Potency [19] | outcome [14]
active: Potency [2] 21.3 µM | Potency [13] 10.6 µM

CCCCCCCCCCCCCC[n+]1ccccc1
active: Potency [2] 24.5 µM | Potency [16] 4.86 µM | Potency [4] 6.11 µM | Potency [5] 54.5 µM | Potency [7] 54.5 µM | Potency [10] 17.4 µM | Potency [12] 27.3 µM | Potency [13] 24.5 µM
inactive: Potency [1] | Potency [18] | Potency [6]

C[C@@]12C(=O)OC(=O)[C@]1(C)C1CCC2O1
inactive: Potency [1] | Potency [18] | Potency [10] | Potency [17] | Potency [19]
active: Potency [15] 4.06 µM [inconclusive] | Potency [5] 3.59 µM | Potency [7] 0.569 µM | Potency [12] 4.22 µM

CCN(CC)CCSC(=O)C(c1ccccc1)c1ccccc1
inactive: Potency [1] | Potency [2] | Potency [18] | Potency [20] | Potency [3] | Potency [4] | Potency [5] | Potency [6] | Potency [7] | Potency [10] | Potency [11] | Potency [12] | Potency [17]

CCO[Si](CCCSSSSCCC[Si](OCC)(OCC)OCC)(OCC)OCC
inactive: Potency [1] | Potency [15] | Potency [18] | Potency [20] | Potency [16] | Potency [3] | Potency [4] | Potency [5] | Potency [6] | Potency [7] | Potency [8] | Potency [10] | Potency [11] | Potency [12] | Potency [17] | Potency [19]

O=C(c1ccccc1)c1cc(Cl)ccc1O
active: Potency [18] 58.5 µM [activator] | activation [20] 22.1%
inactive: Potency [1] | Potency [2] | Potency [16] | Potency [3] | Potency [5] | Potency [7] | Potency [8] | Potency [9] | Potency [10] | Potency [12] | Potency [17] | Potency [19] | Potency [13]

CCCCCCOc1cc(C)c(O)c(C)c1C
inactive: Potency [1] | Potency [2] | Potency [18] | Potency [20] | Potency [3] | Potency [7] | Potency [8] | Potency [10] | Potency [13] | outcome [14]
active: Potency [4] 43.8 µM | Potency [5] 49.2 µM

C[C@]12CC[C@H]3C(=CCc4cc(O)ccc43)[C@@H]1CCC2=O
active: Potency [1] 1.54 µM | activation [20] 38%
inactive: Potency [2] | Potency [3] | Potency [4] | Potency [5] | Potency [7] | Potency [8] | Potency [10] | Potency [12] | Potency [19] | Potency [13] | outcome [14]

CCCCCCCCCCCCCOP(=O)(O)O
inactive: Potency [1] | Potency [2] | Potency [18] | Potency [20] | Potency [16] | Potency [3] | Potency [5] | Potency [6] | Potency [7] | outcome [14]
active: Potency [10] 43.6 µM | Potency [12] 43.3 µM | Potency [17] 34.7 µM

CCCCCCCCCCCCN(CCO)CCO
inactive: Potency [1] | Potency [18] | Potency [6]
active: Potency [2] 48.8 µM | Potency [16] 68.3 µM | Potency [4] 30.5 µM | Potency [5] 48.4 µM | Potency [10] 54.7 µM | Potency [12] 54.3 µM | Potency [17] 54.7 µM | Potency [13] 38.7 µM

c1ccc(Nc2cccc3ccccc23)cc1
49.6 µM (active) and inactive: Potency [9]
inactive: Potency [1] | Potency [2] | Potency [16] | Potency [3] | Potency [7] | Potency [8] | Potency [10] | Potency [11] | Potency [12] | Potency [19] | Potency [13]
active: Potency [18] 44.2 µM [inconclusive] and 17.4 µM [activator] | Potency [20] 13.9 µM and 9.69 µM | Potency [4] 43.8 µM and 61.1 µM | Potency [5] 39.1 µM | Potency [6] 49.2 µM and 54.5 µM

C1CC(COCC2CO2)CCC1COCC1CO1 (stereo not given)
inactive: Potency [1] | Potency [2] | Potency [18] | Potency [20] | Potency [16] | Potency [3] | Potency [6] | Potency [7] | Potency [8] | Potency [9] | Potency [10] | Potency [12] | Potency [19] | Potency [13] | outcome [14]
active: Potency [11] 54.5 µM

CCCCCCCC/C=C\CCCCCCCC(=O)OCCOC(=O)CCCCCCC/C=C\CCCCCCCC
inactive: Potency [1] | Potency [2] | Potency [18] | Potency [16] | Potency [3] | Potency [4] | Potency [5] | Potency [6] | Potency [7] | Potency [8] | Potency [10] | Potency [11] | Potency [12] | Potency [17] | Potency [19] | Potency [13] | outcome [14]
active: Potency [20] 71.2 µM

S=C(SSSSSSC(=S)N1CCCCC1)N1CCCCC1
active: Potency [4] 0.268 µM | Potency [5] 0.379 µM | Potency [7] 2.39 µM | Potency [17] 0.0763 µM | Potency [13] 0.108 µM
inactive: Potency [1] | Potency [15] | Potency [18] | Potency [20] | Potency [3] | Potency [6] | Potency [8] | Potency [9] | Potency [10] | Potency [12]

Cc1ccc(N)cc1O
inactive: Potency [1] | Potency [15] | Potency [18] | Potency [20] | Potency [16] | Potency [3] | Potency [10] | Potency [12] | Potency [19]
active: Potency [6] 15.7 µM | Potency [7] 61.1 µM | Potency [9] 49 µM
